Screening results deposited in PubChem BioAssay by The Scripps Research Institute Molecular Screening Center.
FBW7 activator: activators of human E3 ligase FBW7 | AlphaScreen FBW7–phospho-cyclin E peptide binding, activator screen | 650,000 compounds, 0.13% hits | normalized activity (activation), % at 26.1 µM | Q969H0; in the data active means normalized activity above about 1.9%;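 further: purified mutant Fbw7 with reduced substrate affinity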
Target sequence (Q969H0 whole entry, looked up): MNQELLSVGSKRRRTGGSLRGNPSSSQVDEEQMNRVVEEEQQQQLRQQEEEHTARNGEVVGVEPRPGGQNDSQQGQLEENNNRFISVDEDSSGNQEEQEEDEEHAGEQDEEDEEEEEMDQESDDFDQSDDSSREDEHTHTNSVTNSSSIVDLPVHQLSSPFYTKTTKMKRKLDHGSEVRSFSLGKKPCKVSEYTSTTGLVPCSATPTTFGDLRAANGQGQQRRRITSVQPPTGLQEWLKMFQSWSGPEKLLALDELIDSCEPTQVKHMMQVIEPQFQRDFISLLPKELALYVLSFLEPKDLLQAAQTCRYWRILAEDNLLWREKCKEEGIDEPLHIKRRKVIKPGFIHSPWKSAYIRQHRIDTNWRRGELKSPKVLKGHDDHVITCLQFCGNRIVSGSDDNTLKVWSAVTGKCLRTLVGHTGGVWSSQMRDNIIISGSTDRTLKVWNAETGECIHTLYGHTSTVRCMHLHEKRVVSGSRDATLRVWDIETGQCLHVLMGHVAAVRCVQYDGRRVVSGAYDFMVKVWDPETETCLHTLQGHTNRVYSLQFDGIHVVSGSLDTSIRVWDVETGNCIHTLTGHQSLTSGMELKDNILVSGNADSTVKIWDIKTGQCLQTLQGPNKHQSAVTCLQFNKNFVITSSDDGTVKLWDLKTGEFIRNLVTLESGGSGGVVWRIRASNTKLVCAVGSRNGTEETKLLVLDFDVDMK
MITF primary: inhibitors of human MITF; AID 1259374; O75030; 650,000 compounds, 0.91% hits; inhibition, % at 2.6 µM; AlphaScreen MITF homodimerization, bead proximity signal; in the data active means inhibition above about 50%;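 further: 0% = vehicle wells with protein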
GPR151 activ: activates the human receptor GPR151; Q8TDV0; PathHunter beta-arrestin GPR151 cells, luminescence; activation, % at 11.2 µM; 650,000 compounds, 1% hits; AID 1508602; in the data active means activation above about 4.9%;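 further: 0% = median of compound wells and 100% = cells with positive control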
TEAD-YAP block: TEAD-YAP interaction inhibition | HEK-TIYL cells, TEAD-Gal4/YAP UAS-luciferase luminescence | inhibition, % at 9.12 µM | 640,000 compounds, 1.4% hits; in the data active means inhibition above about 32%;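 further: 0% = median of test compound wells and 100% = reference inhibitor wells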
Active calls of the source: *. Hits are enriched below; roughly 3.5% of the tested compounds scored in any of these assays.

SMILES	FBW7 activator	MITF primary	GPR151 activ	TEAD-YAP block
CCc1ccc(OCc2nnc(NC(=O)Nc3cccc(OC)c3)s2)cc1	0	-16	-1	8
COC(=O)c1ccc(CSc2nc(C)[nH]c2[N+](=O)[O-])o1	0	-16	2	0
CC(C)(C)c1ccc(Cn2cnc3sc4c(c3c2=O)CCCC4)cc1	0	-2	1	62*
NCCNC(=O)/C(=N\O)c1ccccc1	0	4	0	15
Cc1cccc(N2CCN(c3nc4ccccc4n4cnnc34)CC2C)c1 (stereo not given)	0	14	-1	8
Nc1nc(SCCCC(=O)NCCO)nc2sc3c(c12)CCCC3	2.3*	15	-1	13
CC(C)OC(=O)C(C(=O)C(F)(F)F)c1cc(NS(=O)(=O)c2ccc(C(C)C)cc2)c2ccccc2c1O (stereo not given)	0	12	-1	10
Cc1cccc2sc(NC(=O)CSc3nnnn3-c3ccccc3)nc12	2.0*	16	-2	9
COc1ccc(/C=C(/NC(=O)c2ccccc2)C(=O)N/N=C/c2cccc(O)c2)cc1OC	0	-3	0	2
CC(C)c1ccc(C(Nc2ccccn2)c2ccc3cccnc3c2O)cc1 (stereo not given)	0	18	1	63*
O=C(CC1C(=O)NCCN1C1Cc2ccccc2C1)NCCc1cccs1 (stereo not given)	0	-10	2	4
CCC(=O)Nc1ccc(-c2cn3ccccc3n2)cc1	0	3	-5	40*
COc1ccc(-c2cc(C(F)(F)F)c3nc(OC(C)C(C)=O)oc3n2)cc1OC (stereo not given)	0	-1	2	81*
O=C1N=C(c2ccccc2)S/C1=C/C=C\c1ccccc1	0	13	0	15
Nc1c(C(=O)N2CCCCC2)sc2nc(-c3cccs3)cc(C(F)(F)F)c12	4.1*	-5	0	1
O=[N+]([O-])c1ccc(Br)c2ccncc12	0	19	4	62*
COc1ccc(C(=O)Nc2nc3c(cc4c5c(cccc53)CC4)s2)cc1OC	2.0*	17	-1	-3
C/C(=N\N=C1\NC(=O)C(CC(=O)Nc2ccc(F)cc2)S1)C(C)C (stereo not given)	0	1	-1	-3
O=C(N/N=C/c1ccc(O)c(O)c1O)c1sc2ccccc2c1Cl	-1	61*	-1	-1
COc1ccccc1C(=O)Nc1ccc2nc(SCC(=O)NCCOc3ccccc3)sc2c1	0	-2	1	53*
Cc1ccc(OCc2nn3c(-c4ccc(F)cc4)nnc3s2)cc1	0	-5	2	-8
CC(=O)NC(c1cccs1)c1ccc2cccnc2c1O (stereo not given)	0	70*	-2	92*
CC1CCCC(NC(=O)c2ccc(CNS(=O)(=O)c3ccc(Cl)cc3)cc2)C1C (stereo not given)	0	-1	-1	5
Cc1ccc(OCC(=O)NNC(=S)NCCc2ccccc2)c([N+](=O)[O-])c1	1	6	0	13
CSCCOC(=O)c1[nH]c2c(c1C)C(=O)CC(c1ccco1)C2 (stereo not given)	0	13	2	50*
SMILES	FBW7 activator	MITF primary	GPR151 activ	TEAD-YAP block
CCOc1ccc(CN2CCC(C(=O)N3CCCC3)CC2)cc1	0	40	1	1
Nc1ccc2oc(-c3cc(I)ccc3Cl)nc2c1	0	13	0	34*
CC(C)Oc1ccccc1/C=C1\SC(N2CCOCC2)=NC1=O	0	-1	1	39*
Cc1ccc2c(c1)c(=O)c1ccccc1n2CCCC(=O)Nc1ccc(Br)cc1C	0	-7	0	2
COc1cc(C(=O)COC(=O)c2ccc(OC(C)C)cc2)cc(OC)c1OC	0	-5	-1	0
C/C(=N\NC(=O)c1cc(-c2ccncc2)nc2ccccc12)c1ccc(-n2ccnc2)cc1	0	-11	1	43*
O=C(OCc1ccc(Br)cc1)c1ccc(O)cc1	1	15	-1	-3
O=C(NNc1ncnc2c1cnn2-c1ccc(F)cc1)c1cccs1	0	-15	2	31
CCOC(=O)c1c(C)oc2cc(Br)c(OCc3ccc(F)cc3)cc12	0	-1	1	-3
Nc1cccc(N2C(=O)c3cccc(N)c3C2=O)c1	0	-2	0	6
O=C(Cn1cncn1)N/N=C/c1cc(Br)ccc1O	-1	57*	-1	17
Cn1ccsc1=NC(=O)C1COc2ccccc2O1 (stereo not given)	0	5	-5	-17
CN1C(=O)/C(=C/c2ccc(SCc3ccco3)o2)SC1=S	-1	57*	0	-18
